In the supplement of paper PMC7695840:
Where a name gives a salt, the structure may show the parent alone.

What was measured:
[1] = system: Staphylococcus aureus MW2 delta-mecA (mecA-); assay: normalized GFP fluorescence (growth of mecA- strain) (fraction of control range); higher = more growth of mecA- strain; conditions: compound concentration: 150 uM; cefoxitin: subinhibitory; fluorescent label: GFP
How it was run: (§1)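 In 1536-well plates holding 150 μM compound (1.5% DMSO), a 1:1 mix of pre-induced S. aureus MW2 cells was added at 5 µL/well, in one replicate. One strain carried the gene and DsRed, the other lacked the gene and carried GFP, and the LB held a subinhibitory antibiotic dose chosen daily. Plates stood unshaken for 20 h at 37 °C, 90% humidity, before DsRed (540/590) and GFP (485/520) readings, which were scaled per plate to single-strain control medians, with plates high in untreated ratio and rows above DsRed/GFP 10 dropped.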

[2] = system: Staphylococcus aureus MW2 (mecA+); assay: normalized DsRed fluorescence (growth of mecA+ strain) (fraction of control range); higher = more growth of mecA+ strain; conditions: compound concentration: 150 uM; cefoxitin: subinhibitory; fluorescent label: DsRed
How it was run: as §1

Row | Structure (SMILES) | normalized GFP fluorescence [1] | normalized DsRed fluorescence [2]
1 | NS(=O)(=O)c1cc2c(cc1Cl)NCNS2(=O)=O | 0.562 | 0.865
2 | C[n+]1ccccc1C=NO | 0.166 | 0.637
3 | COC(=O)Nc1nc2cc(C(=O)c3ccc(F)cc3)ccc2[nH]1 | 0.715 | 0.661
4 | CC(C(=O)O)c1cccc(Oc2ccccc2)c1 (stereo unspecified) | 0.136 | 0.467
5 | CN(C)C/C=C/C(=O)Nc1cc2c(Nc3ccc(F)c(Cl)c3)ncnc2cc1O[C@H]1CCOC1 [Afatinib (BIBW2992)] | -0.00507 | 1.68
6 | CC(=O)[C@@]1(O)CC[C@H]2[C@@H]3CCC4=CC(=O)CCC4=C3[C@@H](c3ccc(N(C)C)cc3)C[C@@]21C [Ulipristal] | 0.57 | 0.967
7 | O=C(O)c1cccc(-c2noc(-c3ccccc3F)n2)c1 [PTC124 (Ataluren)] | 0.0948 | 0.473
8 | O=C1C(O)=C([C@H]2CC[C@H](c3ccc(Cl)cc3)CC2)C(=O)c2ccccc21 [Atovaquone (Atavaquone)] | 0.714 | 0.498
9 | Cc1cn([C@H]2C=C[C@@H](CO)O2)c(=O)[nH]c1=O | 0.779 | 0.601
10 | CCCNC(=O)NS(=O)(=O)c1ccc(Cl)cc1 | 0.221 | 0.489
11 | Cc1ccc(/C(=C\CN2CCCC2)c2ccccn2)cc1 | 0.244 | 0.576
12 | CCOC(=O)[C@H](CCc1ccccc1)N[C@H]1CS[C@H](c2cccs2)CN(CC(=O)O)C1=O [Temocapril HCl] | 0.372 | 0.936
13 | CC#CCn1c(N2CCC[C@@H](N)C2)nc2c1c(=O)n(Cc1nc(C)c3ccccc3n1)c(=O)n2C | 0.315 | 0.667
14 | CCCc1nc(C(C)(C)O)c(C(=O)OCc2oc(=O)oc2C)n1Cc1ccc(-c2ccccc2-c2nnn[nH]2)cc1 | 0.0265 | 0.605
15 | Cc1cn([C@H]2C[C@H](N=[N+]=[N-])[C@@H](CO)O2)c(=O)[nH]c1=O | 0.317 | 0.887
16 | C[C@H]1C[C@@H]2[C@H]([C@@H](O)C[C@@]3(C)[C@H]2CC[C@]3(O)C(=O)COC(=O)CCC(=O)O)[C@@]2(C)C=CC(=O)C=C12 | 0.634 | 0.526
17 | CCCCCCOC(=O)NC(=N)c1ccc(NCc2nc3cc(C(=O)N(CCC(=O)OCC)c4ccccn4)ccc3n2C)cc1 [BIBR-1048 (Dabigatran)] | 0.0654 | 0.815

Row | Structure (SMILES) | normalized GFP fluorescence [1] | normalized DsRed fluorescence [2]
18 | Cc1cccc(Nc2ccccc2C(=O)O)c1C [Mefenamic Acid] | 0.0909 | 0.169
19 | COc1cc(Nc2ncc(F)c(Nc3ccc4c(n3)N(COP(=O)(O)O)C(=O)C(C)(C)O4)n2)cc(OC)c1OC | 0.774 | 0.602
20 | Cc1noc(NS(=O)(=O)c2ccc(N)cc2)c1C | 0.025 | 0.437
21 | C[N+](C)(C)C[C@H](O)CC(=O)[O-] | 0.791 | 0.508
22 | CC(CN(C)C)CN1c2ccccc2CCc2ccccc21 (stereo unspecified) | 0.0825 | 1.55
23 | c1ccc([C@H]2CN3CCSC3=N2)cc1 | 0.522 | 0.535
24 | C[C@H]1O[C@H](O[C@H]2[C@H](O)[C@@H](O)[C@@H](O[C@H]3[C@H](O)[C@@H](O)C(O)O[C@@H]3CO)O[C@@H]2CO)[C@H](O)[C@@H](O)[C@@H]1N[C@H]1C=C(CO)[C@@H](O)[C@H](O)[C@H]1O (stereo partly specified) | 0.505 | 0.683
25 | CNCCCN1c2ccccc2CCc2ccccc21 | 0.0357 | 1.99
26 | CC(=O)O[C@H]1CC[C@@]2(C)C(=CC[C@@H]3[C@@H]2CC[C@]2(C)C(c4cccnc4)=CC[C@@H]32)C1 [Abiraterone Acetate (CB7630)] | 0.278 | 0.65
27 | CC(C)(CO)[C@@H](O)C(=O)NCCCO | 0.406 | 0.653
28 | CC[N+](C)(C)Cc1ccccc1Br | 0.178 | 0.523
29 | COc1cc2c(cc1Cc1cccc(Cl)c1F)c(=O)c(C(=O)O)cn2[C@H](CO)C(C)C [Elvitegravir (GS-9137)] | 0.0202 | 0.102
30 | Cc1nc2n(c(=O)c1CCN1CCC(c3noc4cc(F)ccc34)CC1)CCCC2 | 0.481 | 0.492
31 | CC(=O)N[C@@H](CS)C(=O)O | 0.328 | 0.653
32 | COC(=O)N[C@H](C(=O)N1CCC[C@H]1c1ncc(-c2ccc(-c3ccc(-c4cnc([C@@H]5CCCN5C(=O)[C@@H](NC(=O)OC)C(C)C)[nH]4)cc3)cc2)[nH]1)C(C)C | 0.242 | 0.788
33 | CC(C)C[C@H](NC(=O)[C@H](CCc1ccccc1)NC(=O)CN1CCOCC1)C(=O)N[C@@H](Cc1ccccc1)C(=O)N[C@@H](CC(C)C)C(=O)[C@@]1(C)CO1 [Carfilzomib (PR-171)] | 0.271 | 1.11
